Screening results (PubChem)
Bead autofluor: flagged as autofluorescent in microsphere protease counterscreen | compound autofluorescence counterscreen, microsphere flow cytometry; hits give high values | fluorescence intensity (concentration not given with the values) | 3.1% of 360,000 active; in the data active means fluorescence intensity above about 16000; inconclusive means no clear call, values can overlap the other calls
BoNT F protease: BoNT F light chain protease inhibition; Multiplex microsphere protease cleavage assay, flow cytometry; inhibition, % at 10 µM; 0.22% of 360,000 active; in the data active means inhibition above about 35%, passing the limit was not always enough; inconclusive means no clear call, values can overlap the other calls
BoNT-A LC inh2: inhibitors of Botulinum neurotoxin A light chain protease; multiplex microsphere protease substrate cleavage, flow cytometry; inhibition, % at 10 µM; 0.17% of 360,000 active; AID 588499
SARS 3CLpro inh: SARS-CoV 3CLpro protease inhibition; AID 1706; recombinant SARS-CoV 3CLpro, quenched FRET peptide cleavage; inhibition, % at 6 µM; P0C6X7; 0.14% of 290,000 active; in the data active means inhibition above about 12%
Anthrax LF inh2: blocks Bacillus anthracis lethal factor protease | P15917 | multiplex microsphere protease cleavage assay, LF | inhibition, % at 10 µM | 0.12% of 360,000 active | AID 588501
Target sequence (P15917 whole entry, looked up): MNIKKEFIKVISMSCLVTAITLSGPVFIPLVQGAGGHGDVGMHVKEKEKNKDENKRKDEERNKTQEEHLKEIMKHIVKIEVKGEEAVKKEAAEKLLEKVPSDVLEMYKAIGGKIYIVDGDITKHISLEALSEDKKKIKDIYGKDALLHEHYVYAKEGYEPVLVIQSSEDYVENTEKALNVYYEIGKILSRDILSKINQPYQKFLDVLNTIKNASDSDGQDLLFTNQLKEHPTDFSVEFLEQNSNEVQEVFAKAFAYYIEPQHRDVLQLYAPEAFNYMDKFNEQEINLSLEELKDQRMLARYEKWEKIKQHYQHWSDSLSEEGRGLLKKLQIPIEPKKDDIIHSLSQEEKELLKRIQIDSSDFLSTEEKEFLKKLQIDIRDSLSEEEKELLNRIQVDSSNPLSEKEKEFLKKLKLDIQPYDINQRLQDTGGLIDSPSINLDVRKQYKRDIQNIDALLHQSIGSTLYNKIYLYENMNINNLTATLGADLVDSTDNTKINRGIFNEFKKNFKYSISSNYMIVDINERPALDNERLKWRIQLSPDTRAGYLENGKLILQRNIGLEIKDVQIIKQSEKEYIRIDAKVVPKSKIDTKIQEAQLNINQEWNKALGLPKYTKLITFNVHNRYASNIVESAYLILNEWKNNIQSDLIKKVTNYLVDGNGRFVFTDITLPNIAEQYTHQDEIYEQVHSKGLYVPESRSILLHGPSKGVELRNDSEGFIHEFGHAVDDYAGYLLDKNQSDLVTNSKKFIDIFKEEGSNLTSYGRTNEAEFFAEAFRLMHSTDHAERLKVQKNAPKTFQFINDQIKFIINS
A number is an active result; 0 = inactive; ? = inconclusive; - = no result given. Rows were chosen to be rich in hits. Some 3.5% of all compounds tested hit in one or more screens of this group. Unless noted, no stated cut-off is given here; in the data, active means inhibition above about 30%; inconclusive means no clear call, values can overlap the other calls; inactive means below that.

SMILES	Bead autofluor	BoNT F protease	BoNT-A LC inh2	SARS 3CLpro inh	Anthrax LF inh2
Cc1ccc(CN2CC(N3CCC(c4ccccc4)CC3)CS2(=O)=O)cc1 (configuration not stated)	0	0	0	-	0
O=C(c1ccccc1)c1ccc(OCC(O)CN2CCN(S(=O)(=O)N3CCCCC3)CC2)cc1 (configuration not stated)	23589	0	0	0	0
CCCOC(=O)c1cc(-c2ccc(/C=C3/C(=O)N(C)C(=O)C(C#N)=C3C)o2)ccc1Cl	22120	0	0	0	0
Cc1cccc(NC(=S)N(CCN(C)C)C(C)c2ccccn2)c1 (configuration not stated)	22805	0	0	0	0
COC(=O)c1cc2sc(Cl)cc2n1Cc1nc(-c2ccccc2)oc1C	0	0	0	0	0
CCOCCSC1=C(C#N)C(c2cccs2)C(C(C)=O)=C(C)N1 (configuration not stated)	0	0	0	0	0
C/C(=N/NC(=O)c1cn(-c2cccc(C)n2)cn1)c1ccc(C)cc1	0	0	0	0	0
CC(C)C(=O)Nc1ccc2c(c1)nc(CCN1CCN(C)CC1)n2C	24142	0	0	0	0
CNc1ncnc2c1ncn2-c1ccccc1	0	0	0	-	0
Cn1c(-c2ccc3c(c2)OCO3)cnc1NCc1cccc(Cl)c1	0	0	0	0	0
Cc1ccc(-c2nnc(N3CCN(C(=O)COc4ccccc4)CC3)c3ccccc23)cc1	16269	0	0	0	0
CC(=O)c1ccc(-n2c(C)ccc2-c2ccccc2)cc1	23002	0	0	0	0
CCn1cc([N+](=O)[O-])c(C(=O)N2CCCc3ccccc32)n1	0	0	0	0	0
COc1cccc(/C=N/Nc2ncnc(N)c2[N+](=O)[O-])c1OC	21088	0	0	0	0
CC(=O)c1sccc1NC(=O)CC(C)(C)CC(=O)O	0	0	0	0	0
CNc1oc(-c2cccc3ccccc23)nc1C#N	0	0	0	0	0
CCc1ccc(OCC(=O)Nc2ccc(S(=O)(=O)N3CCCC3)cc2)c(Br)c1	23390	0	0	0	0
CCN(CC)C(=O)COn1c(SCC(=O)N(CC)CC)nc2ccccc2c1=O	19592	0	0	0	0
Cc1nc2cc(-c3cccs3)[nH]n2c(=O)c1C	17502	0	0	0	0
COc1ccc(Cl)cc1NC(=S)Nc1cccc(C)c1	0	0	0	0	0
CCC(=O)N(Cc1ccc(C)cc1)Cc1cc2cc3c(cc2[nH]c1=O)OCO3	23631	0	0	0	0
CCC(C(=O)NC(C)(C)C)N(Cc1ccccc1Cl)C(=O)c1snc(C(N)=O)c1N (configuration not stated)	0	?	0	0	0
CCN1CCN(C2=CC3=CC(=C(C#N)C#N)CCC3CC2)CC1 (configuration not stated)	30604	48	0	0	0
CCn1cc(C(=O)N2CCN(c3ccccc3)CC2)c(=O)c2cc(S(=O)(=O)N3CCOCC3)ccc21	0	0	0	0	0
COc1cccc(C(=O)N(CN2CCCC2=O)c2cccc(Cl)c2)c1OC	16669	0	0	0	0
SMILES	Bead autofluor	BoNT F protease	BoNT-A LC inh2	SARS 3CLpro inh	Anthrax LF inh2
COc1ccc(C(=O)CSc2nnc(C3CC3)n2N)cc1	22665	0	?	0	0
Cc1ccc(NC(=S)NNC(=O)Cn2nc(C(F)F)cc2C(F)F)cc1	0	0	0	0	0
CCc1nn(CC(=O)N2CCN(C)CC2)c(=O)c2cccn12	0	0	0	0	0
CCCC(C)C(=O)NC1CCSC1=O (configuration not stated)	16556	0	0	0	0
CCN(CC(=O)NCc1ccc(F)cc1)c1ccc(S(C)(=O)=O)cc1[N+](=O)[O-]	0	0	0	0	0
CCOC(=O)N1CCN(C(=O)CCCn2c(=S)[nH]c3ccc(Br)cc3c2=O)CC1	20951	0	?	0	0
O=C(/C=C/c1ccc(Cl)cc1)NCc1cccs1	0	0	0	0	0
CCc1nnc2sc(-c3ccc(NC(=O)c4ccco4)cc3)nn12	16661	0	0	0	0
CCOc1ccc(NC(=O)c2ccco2)cc1	24897	0	?	0	0
O=C(Nc1ccon1)Nc1ccc(Cl)cc1Cl	0	0	0	0	0
O=C(COc1ccc(S(=O)(=O)N2CCCC2)cc1Cl)NC1CCCC1	20890	0	0	0	0
CC1=C(C(=O)Nc2ccccn2)C(c2ccc(Br)cc2)NC(=S)N1 (configuration not stated)	0	0	0	0	0
Cc1cc(C)cc(NCCC#N)c1	0	0	0	0	0
O=C1C(Cc2ccc(Br)cc2)SC(=Nc2ccccc2)N1c1ccccc1 (configuration not stated)	0	36	0	0	0
COc1ccc(N(CC(=O)N2CCN(c3ccc(Cl)cc3)CC2)S(=O)(=O)c2c(C)noc2C)cc1	0	0	0	0	0
CC(C)(C)NC(=O)C1CCN(c2ccc(S(=O)(=O)N3CCOCC3)cc2Cl)CC1	0	0	0	0	0
Nc1cc(=O)[nH]c(SCC(=O)N2CCCc3ccccc32)n1	16983	0	0	0	0
COc1ccc(C(=O)Oc2c(CN3CCOCC3)cc(Cl)c3cccnc23)cc1	0	0	0	0	0
NCCc1nnc(SCC(=O)Nc2ccc(Br)cc2)o1	0	0	0	0	0
CCOc1cc(CNc2ncnc3nc[nH]c23)ccc1OC	0	0	0	0	0
COCCN(C(=O)COC(=O)c1cc(C)n(-c2ccccc2)c1C)c1c(N)n(Cc2ccccc2)c(=O)[nH]c1=O	0	0	60	-	?
Cc1cc(C)c(OCCNCc2ccccc2)c(C)c1	0	0	0	0	0
Cc1cc(C)cc(NC(=O)CSc2nnc(-c3ccccc3C)o2)c1	19314	0	?	0	0
CC(C)Oc1ccc(C2c3c(oc4ccccc4c3=O)C(=O)N2CCCN2CCOCC2)cc1 (configuration not stated)	24300	0	?	0	0
C=CCn1c(SCC(=O)c2ccc(Br)cc2)nnc1C(CC(C)C)NC(=O)c1cccs1 (configuration not stated)	22563	0	?	0	0
CCc1nnc(NC(=O)CSc2nnc(-c3ccccc3O)n2CC)s1	25104	0	0	0	0
CC(C)c1nc2oc3c(NCC4CCCO4)ncnc3c2c2c1COC(C)(C)C2 (configuration not stated)	22704	0	0	0	0
Cc1ccccc1CSc1nc2c(c(=O)[nH]1)CCCC2	-	-	-	0	-
CCOc1ccc(C2=Nn3cnnc3SC2)cc1	22944	0	0	0	0
CCC(C(=O)O)n1c2ccccc2c2cn[nH]c(=O)c21 (configuration not stated)	0	0	0	0	0
